Each structure is given as a SMILES string. Among all 39,000 compounds or so, about 1,500 (3.8%) were called active. The list comes from a sample in which actives are over-represented; it also holds similar structures and randomly drawn compounds.

For the test, the system named is HSkMC (human skeletal muscle cells). Nature of the test: cytotoxicity call (relative viability < 0.9). Conditions: 10 µM.
As to `CNc1cccc(CN)c1`, the cytotoxicity call is “inactive”.

For the molecule `COc1ccc(S(=O)(=O)N(C)C[C@@H]2Oc3ccc(NS(=O)(=O)c4cccs4)cc3C(=O)N([C@@H](C)CO)C[C@H]2C)cc1`, the cytotoxicity call was “inactive”.

As to `C[C@H]1CN([C@@H](C)CO)S(=O)(=O)c2ccc(C#CC3CC3)cc2O[C@H]1CN(C)Cc1ccc(F)cc1`, the cytotoxicity call is “inactive”.

Turning to `CO[C@H]1O[C@H](CO)[C@@H](OC(=O)Nc2ccc3c(c2)OCO3)[C@@H]2OC(=O)[C@H](Cc3cccc(Br)c3)C/C=C/C[C@@H](Cc3cccc(Br)c3)C(=O)O[C@@H]12`, the cytotoxicity call was “inactive”.

For `C[C@H]1CN([C@@H](C)CO)C(=O)c2c(c3ccccc3n2C)-c2ccccc2CO[C@@H]1CN(C)Cc1cccc2c1OCCCO2`, the cytotoxicity call is “inactive”.

As for `C[C@@H]1CN([C@H](C)CO)C(=O)c2cc(NC(=O)CCCCCC(=O)Nc3ccccc3N)ccc2O[C@H]1CN(C)C(=O)Nc1ccc(F)cc1`, the cytotoxicity call is “inactive”.

Consider `Cc1noc(C)c1NC(=O)Nc1ccc2c(c1)C(=O)N([C@H](C)CO)C[C@@H](C)[C@H](CN(C)Cc1ccc(Cl)c(Cl)c1)OCCCC[C@@H](C)O2`, for which the cytotoxicity call was “inactive”.

For the molecule `COc1cccc(CNC(=O)c2cc3c(c(-c4cccc(-c5ccc(C#N)cc5)c4)n2)[C@@H](CCO)N([S@](=O)C(C)(C)C)C3)c1`, the cytotoxicity call is “active”.

Regarding `O=C(C[C@H]1CC[C@@H](NC(=O)Cc2ccccn2)[C@H](CO)O1)NCCCN1CCOCC1`, the cytotoxicity call is “inactive”.

With `O=C(C[C@H]1C[C@@H]2c3cc(NC(=O)c4ccc5c(c4)OCO5)ccc3O[C@@H]2[C@@H](CO)O1)NCc1ccc(Oc2ccccc2)cc1`, the cytotoxicity call was “inactive”.

For `C[C@@H]1CCCCO[C@H](CN(C)S(=O)(=O)c2ccccc2)[C@H](C)CN([C@@H](C)CO)C(=O)c2cc(NC(=O)Nc3cccc4ccccc34)ccc2O1`, the cytotoxicity call was “inactive”.

On to `C[C@@H]1CN([C@@H](C)CO)C(=O)c2cc(NC(=O)Nc3cccc4ccccc34)ccc2O[C@@H]1CN(C)Cc1ccc(Oc2ccccc2)cc1`, for which the cytotoxicity call is “active”.

Take `CN1CCCN=C1C=Cc1cccs1.O=C(O)c1cc2ccccc2c(Cc2c(O)c(C(=O)O)cc3ccccc23)c1O`: the cytotoxicity call is “inactive”.

In the case of `C[C@@H]1CN([C@@H](C)CO)C(=O)c2cccc(NC(=O)Nc3ccc4c(c3)OCO4)c2O[C@@H]1CN(C)Cc1ccc(Cl)c(Cl)c1`, the cytotoxicity call is “inactive”.

For the molecule `C[C@@H]1CN([C@@H](C)CO)C(=O)c2cc(NS(=O)(=O)c3cccs3)ccc2O[C@@H](C)CCCCO[C@@H]1CN(C)Cc1ccc2c(c1)OCO2`, the cytotoxicity call was “inactive”.

`C[C@@H]1CN([C@H](C)CO)C(=O)c2cc(C#CCN(C)C)cnc2O[C@H]1CN(C)Cc1ccc(C(=O)O)cc1`: the cytotoxicity call was “inactive”.

Turning to `C[C@@H]1CN([C@@H](C)CO)C(=O)Cc2cc(NS(=O)(=O)c3ccccc3)ccc2O[C@@H]1CN(C)Cc1ccc(Cl)c(Cl)c1`, the cytotoxicity call was “active”.

Consider `C[C@H]1CN([C@@H](C)CO)C(=O)c2cccc(NC(=O)Nc3ccc(C(F)(F)F)cc3)c2O[C@H]1CN(C)Cc1ccc2c(c1)OCO2`, for which the cytotoxicity call was “inactive”.

For `C[C@H]1CN([C@@H](C)CO)C(=O)c2cccc(NC(=O)NC3CCCCC3)c2O[C@@H]1CN(C)C(=O)Nc1ccc(C(F)(F)F)cc1`, the cytotoxicity call is “inactive”.

As for `COc1ccc2c3c(n(c2c1)C)[C@@H](CO)N(Cc1ccccc1)C[C@]13CCN(CC1)C(=O)Nc1cccc(c1)F`, the cytotoxicity call was “inactive”.

With `COc1ccc2c3c([nH]c2c1)[C@H](CO)N(C[C@]13CN(CC2CCCCC2)C1)C(=O)Nc1cccc(c1)F`, the cytotoxicity call was “active”.

Turning to `Cc1noc(C)c1S(=O)(=O)N(C)C[C@@H]1OCCCC[C@H](C)Oc2ccc(NC(=O)Nc3ccccc3)cc2C(=O)N([C@H](C)CO)C[C@H]1C`, the cytotoxicity call was “active”.

`C[C@@H]1CCCCO[C@@H](CN(C)C(=O)c2ccccc2)[C@@H](C)CN([C@@H](C)CO)C(=O)c2cc(NC(=O)Cc3ccccc3)ccc2O1`: the cytotoxicity call is “inactive”.

As to `C[C@H](CO)N1C[C@H](C)[C@@H](CN(C)C(=O)c2ccncc2)OCCCC[C@H](C)Oc2ccc(NS(C)(=O)=O)cc2C1=O`, the cytotoxicity call is “inactive”.

`CO[C@@H]1CN(C)C(=O)c2ccc(NS(C)(=O)=O)cc2OC[C@@H](C)N(S(C)(=O)=O)C[C@H]1C`: the cytotoxicity call was “inactive”.

Take `CS(=O)(=O)Nc1ccc2c(c1)[C@@H]1C[C@@H](CC(=O)NCc3ccc(-c4ccccc4)cc3)O[C@H](CO)[C@@H]1O2`: the cytotoxicity call was “inactive”.

With `C[C@@H]1CN([C@@H](C)CO)C(=O)Cc2cc(NC(=O)Nc3ccc(C(F)(F)F)cc3)ccc2O[C@H]1CN(C)Cc1ccc2c(c1)OCO2`, the cytotoxicity call is “inactive”.

For the molecule `C[C@@H]1CN([C@H](C)CO)C(=O)c2cccc(NC(=O)c3ccc(-c4nccs4)cc3)c2O[C@H]1CN(C)C(=O)Nc1ccccc1`, the cytotoxicity call is “inactive”.

Turning to `C[C@@H]1CN([C@@H](C)CO)C(=O)Cc2cc(NC(=O)Nc3ccc(F)cc3)ccc2O[C@@H]1CN(C)Cc1ccc(-c2ccccc2)cc1`, the cytotoxicity call is “inactive”.

Turning to `CSC1=NN(C)c2cnn(C)c(=O)c2S1`, the cytotoxicity call is “inactive”.

In the case of `C[C@H]1CN([C@@H](C)CO)C(=O)c2cccc(NS(=O)(=O)c3cccs3)c2O[C@@H]1CN(C)Cc1ccc(Oc2ccccc2)cc1`, the cytotoxicity call was “inactive”.

Regarding `C[C@@H]1CN([C@@H](C)CO)C(=O)c2c(c3ccccc3n2C)-c2ccccc2CO[C@@H]1CN(C)C(=O)[C@H](C)c1ccccc1`, the cytotoxicity call is “inactive”.

`C[C@@H]1CN([C@@H](C)CO)C(=O)c2cc(NC(=O)Cc3cn(C)c4ccccc34)ccc2O[C@H]1CN(C)Cc1ccc(Cl)c(Cl)c1`: the cytotoxicity call is “inactive”.

For the molecule `COc1ccc(NC(=O)N(C)C[C@@H]2OCCCC[C@H](C)Oc3ccc(NS(=O)(=O)c4ccc(F)cc4)cc3C(=O)N([C@H](C)CO)C[C@H]2C)cc1`, the cytotoxicity call was “inactive”.

On to `CC(C)NC(=O)Nc1ccc2c(c1)CC(=O)N([C@@H](C)CO)C[C@@H](C)[C@@H](CN(C)S(=O)(=O)c1cn(C)cn1)O2`, for which the cytotoxicity call was “inactive”.

`C[C@@H]1CN([C@@H](C)CO)S(=O)(=O)c2ccc(C#CCN(C)C)cc2O[C@@H]1CN(C)Cc1ccncc1`: the cytotoxicity call is “inactive”.

Regarding `C[C@H]1CN([C@@H](C)CO)C(=O)Cc2cc(NC(=O)Nc3ccccc3)ccc2O[C@H]1CN(C)Cc1ccc(Cl)c(Cl)c1`, the cytotoxicity call was “active”.

Regarding `COc1cccc(S(=O)(=O)N[C@H]2CC[C@H](CCn3cc(-c4ccccc4OC)nn3)O[C@H]2CO)c1`, the cytotoxicity call was “inactive”.

For `CC(C)(C)S(=O)N1Cc2cc(C(=O)NCc3ccc4c(c3)OCO4)nc(-c3cccc(C#CCC4CCCC4)c3)c2[C@H]1CCO` (some centres undefined), the cytotoxicity call is “inactive”.

With `C[C@H]1CN([C@@H](C)CO)C(=O)c2cc(NS(=O)(=O)c3ccc(Cl)cc3)ccc2O[C@H]1CN(C)Cc1ccc(Cl)c(Cl)c1`, the cytotoxicity call was “active”.

Consider `C[C@H]1CN([C@@H](C)CO)C(=O)CCCn2cc(nn2)CO[C@H]1CN(C)C(=O)C1CC1`, for which the cytotoxicity call was “inactive”.

For `C[C@@H]1CCCCO[C@@H](CN(C)C(=O)Nc2cccc3ccccc23)[C@H](C)CN([C@@H](C)CO)C(=O)c2cc(NS(=O)(=O)c3ccc(F)cc3)ccc2O1`, the cytotoxicity call was “inactive”.

As to `C[C@@H]1CCCCO[C@H](CN(C)CC2CCCCC2)[C@H](C)CN([C@H](C)CO)C(=O)c2cc(NC(=O)Nc3ccc(F)cc3)ccc2O1`, the cytotoxicity call was “active”.

For the molecule `C[C@@H]1CN([C@@H](C)CO)C(=O)c2cccc(NC(=O)Nc3ccc(C(F)(F)F)cc3)c2O[C@@H]1CN(C)CC1CCCCC1`, the cytotoxicity call was “inactive”.

For `COc1ccc(NC(=O)Nc2ccc3c(c2)C(=O)N([C@H](C)CO)C[C@H](C)[C@H](CN(C)S(=O)(=O)c2c(C)noc2C)OCCCC[C@@H](C)O3)cc1`, the cytotoxicity call is “inactive”.

The values above are taken from the antibiotic and cytotoxicity screens of Wong et al. (2023).
